Data on 8 molecules can be found in PubChem BioAssay.

The subject of experiment [1] is Wnt5a (protein binding on small-molecule microarray). Nature of the experiment: small molecules binding Wnt5a protein – biophysical, small-molecule microarray, 635/667 nm fluorescence, primary screen (AID 1142).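 Note: fluorescence read at 667 nm with signal to noise per printed feature.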 The settings on record: 635 nm fluorescence, higher = more signal.
Experiment [2] in a line: ATP-based viability of Huh7 replicon cells – cell-based, CellTiter-Glo luminescence, basal, 48 h, cytotoxicity control for HCV replication inhibitor project, primary screen (AID 1143).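 Note: Huh7 hepatoma cells carrying a hepatitis C replication reporter with no stimulus; test concentration not given here.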 The note with it: higher = more signal, called active from +8 up or from −8 down. (In general: Replicon systems follow genome replication, usually without infectious particles.)
Experiment [3] in a line: basal CRE-LacZ reporter activity in PC12 – cell-based, unstimulated, primary screen (AID 1145). The note with it: no forskolin, luminescence, 4.5 h, higher = more signal, called active from +8 up or from −8 down.
Experiment [4] in a line: forskolin-driven CRE-LacZ activity in PC12 – cell-based, CRE-LacZ reporter, forskolin-stimulated, primary screen (AID 1146).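 Note: PC12 cells with 6xCRE LacZ reporter stimulated by forskolin 10 µM; beta-galactosidase reporter signal reflecting CREB driven transcription.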 The note with it: luminescence, 4.5 h, higher = more signal, called active from +8 up or from −8 down.
Experiment [5] deals with Streptavidin (Streptomyces avidinii) (UniProt P22629). In words: compounds binding control protein streptavidin – biophysical, small-molecule microarray, 635/667 nm fluorescence, artefact control for SMM compound annotation, primary screen (AID 1147).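 Note: signal reflects streptavidin binding to arrayed compounds as a control protein.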 The note with it: higher = more signal.
Streptavidin (Streptomyces avidinii), sequence (P22629 whole entry, looked up): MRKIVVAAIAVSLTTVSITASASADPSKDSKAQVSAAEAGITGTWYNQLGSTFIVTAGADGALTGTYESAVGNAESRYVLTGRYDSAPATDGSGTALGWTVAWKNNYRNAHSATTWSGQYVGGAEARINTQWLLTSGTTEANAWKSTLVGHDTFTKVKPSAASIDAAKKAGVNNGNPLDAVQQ
Experiment [6] in a line: probe aInhba binding on compound microarray – biochemical, small-molecule microarray, 635/667 nm fluorescence, primary screen (AID 1148).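 Note: score merges 667nm spot fluorescence with signal-to-noise for antibody binding to printed compounds.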 The note with it: higher = more signal.
In experiment [7] the target is Torsin-1A (Homo sapiens) (UniProt O14656). Nature of the experiment: TOR1A wild-type binding on microarray – cell lysate, small-molecule microarray, lysate, 635/667 nm, primary screen (AID 1149). The note with it: COS7 hTOR1A-WT lysate, 635 nm fluorescence, higher = more signal.
Torsin-1A (Homo sapiens), sequence (O14656 whole entry, looked up): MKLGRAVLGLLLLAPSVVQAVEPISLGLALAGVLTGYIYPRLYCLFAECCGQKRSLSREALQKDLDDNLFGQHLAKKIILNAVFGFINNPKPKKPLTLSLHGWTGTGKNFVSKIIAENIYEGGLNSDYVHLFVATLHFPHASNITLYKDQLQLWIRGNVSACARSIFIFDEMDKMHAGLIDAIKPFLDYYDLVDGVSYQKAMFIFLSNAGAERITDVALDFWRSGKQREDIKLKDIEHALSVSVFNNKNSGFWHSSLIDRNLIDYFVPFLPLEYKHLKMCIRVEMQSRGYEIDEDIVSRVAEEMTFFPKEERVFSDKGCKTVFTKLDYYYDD
Experiment [8] has the same target. In words: torsin A mutant lysate binding on microarrays – cell lysate, small-molecule microarray, COS7 lysate, 635/667 nm fluorescence, primary screen (AID 1150).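 Note: score pools 667 nm emission and signal to noise measuring lysate protein binding.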 The note with it: COS7 hTOR1A mutant lysate, 635 nm fluorescence, higher = more signal.
Experiment [9] has as its system Sonic hedgehog protein (Shh). Nature of the experiment: Sonic hedgehog microarray binding compounds – biochemical, small-molecule microarray, 635/667 nm fluorescence, primary screen (AID 1151).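 Note: Shh protein binding to compounds spotted on small-molecule microarray slides; score combines spot fluorescence intensity with signal-to-noise across triplicate slides.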 The note with it: 635 nm fluorescence, higher = more signal.
Experiment [10] can be described thus: optical density shifts of acrAB sulA E. coli – strain DRC41, OD650, 48 h, E. coli filamentation inducer project, primary screen (AID 1152).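 Note: E. coli MC1000 strain DRC41 lacking acrAB efflux pump and sulA.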 The settings on record: higher = more signal, called active from +8 up or from −8 down.
The nature of experiment [11]: probe aLefty1 binding on compound microarray – biochemical, small-molecule microarray, 635/667 nm fluorescence, primary screen (AID 1153).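 Note: score merges spot fluorescence with signal-to-noise ratio from the scanned slide images.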 The settings on record: higher = more signal.
Experiment [12] in a line: plasmodial surface anion channel blockers, osmotic lysis – cell-based, P. falciparum Indochina, OD700, 1 h, primary screen (AID 1154). The note with it: P. falciparum Indochina infected RBC osmotic lysis, higher = more signal, called active from +8 up or from −8 down.
Experiment [13] is described as follows: plasmodial surface anion channel blockers, osmotic lysis – cell-based, P. falciparum Indochina, OD700, 2 h, primary screen (AID 1155).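 Note: lysis reports solute entry through the parasite surface anion channel PSAC.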 The note with it: P. falciparum Indochina infected erythrocytes, higher = more signal, called active from +8 up or from −8 down.
The nature of experiment [14]: changes in parasitized red cell lysis, either direction – P. falciparum Indochina, OD700, 3 h, PSAC antagonist project, primary screen (AID 1156). The settings on record: P. falciparum-infected erythrocytes, osmotic lysis, higher = more signal, called active from +8 up or from −8 down.
A short description of experiment [15]: plasmodial surface anion channel blockers, osmotic lysis – cell-based, P. falciparum Indochina, OD700, 18 h, primary screen (AID 1157). The note with it: P. falciparum Indochina infected erythrocytes, osmotic lysis OD700, 18 h; higher = more signal, called active from +8 up or from −8 down.
Experiment [16] in a line: S6 kinase pathway phospho-S6 level changes – cell-based, A549, cytoblot, luminescence, serum-stimulated, primary screen (AID 1158).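 Note: serum-stimulated A549 lung adenocarcinoma cells; signal is phosphorylated S6 detected by cytoblot immunostaining with HRP secondary.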 The note with it: 5 h, higher = more signal.
Experiment [17] concerns the target NADPH oxidase 2 (Homo sapiens) (UniProt P04839). Nature of the experiment: compounds shifting NOX2 Amplex Red fluorescence – cell-based, HEK293-NOX2, PMA-stimulated, NOX inhibitor project, primary screen (AID 1159). Note: test concentration not given here. The settings on record: 45 min, higher = more signal, called active from +8 up or from −8 down.
The target of experiment [18] is NADPH oxidase 4 (Homo sapiens) (UniProt Q9NPH5). Nature of the experiment: compounds shifting NOX4 Amplex Red fluorescence – cell-based, HEK293-NOX4, tetracycline-induced, NOX inhibitor project, primary screen (AID 1160). The settings on record: HEK293-NOX4, Amplex Red H2O2 fluorescence, 45 min; higher = more signal, called active from +8 up or from −8 down.
NADPH oxidase 4 (Homo sapiens), sequence (Q9NPH5 whole entry, looked up): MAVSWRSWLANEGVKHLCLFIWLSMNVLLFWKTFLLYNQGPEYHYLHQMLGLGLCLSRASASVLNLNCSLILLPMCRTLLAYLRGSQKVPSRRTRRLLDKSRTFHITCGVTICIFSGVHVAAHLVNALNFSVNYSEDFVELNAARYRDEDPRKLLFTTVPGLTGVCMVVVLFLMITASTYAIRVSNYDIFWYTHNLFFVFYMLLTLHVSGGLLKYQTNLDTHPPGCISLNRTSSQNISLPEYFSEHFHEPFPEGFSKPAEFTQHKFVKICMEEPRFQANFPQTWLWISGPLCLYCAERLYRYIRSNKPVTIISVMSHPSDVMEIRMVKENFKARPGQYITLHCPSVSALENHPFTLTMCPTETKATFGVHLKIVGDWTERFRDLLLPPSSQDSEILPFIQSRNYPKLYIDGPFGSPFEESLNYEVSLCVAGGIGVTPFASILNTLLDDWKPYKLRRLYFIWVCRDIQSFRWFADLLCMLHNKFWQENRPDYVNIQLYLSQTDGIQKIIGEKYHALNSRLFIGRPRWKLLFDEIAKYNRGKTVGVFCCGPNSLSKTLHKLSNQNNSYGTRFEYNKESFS
Experiment [19] deals with NADPH oxidase 5 (Homo sapiens) (UniProt Q96PH1). In words: compounds shifting NOX5 Amplex Red fluorescence – cell-based, HEK293-NOX5, NOX inhibitor project, primary screen (AID 1161). The note with it: HEK293-NOX5, ionomycin, 45 min, higher = more signal.
NADPH oxidase 5 (Homo sapiens), sequence (Q96PH1 whole entry, looked up): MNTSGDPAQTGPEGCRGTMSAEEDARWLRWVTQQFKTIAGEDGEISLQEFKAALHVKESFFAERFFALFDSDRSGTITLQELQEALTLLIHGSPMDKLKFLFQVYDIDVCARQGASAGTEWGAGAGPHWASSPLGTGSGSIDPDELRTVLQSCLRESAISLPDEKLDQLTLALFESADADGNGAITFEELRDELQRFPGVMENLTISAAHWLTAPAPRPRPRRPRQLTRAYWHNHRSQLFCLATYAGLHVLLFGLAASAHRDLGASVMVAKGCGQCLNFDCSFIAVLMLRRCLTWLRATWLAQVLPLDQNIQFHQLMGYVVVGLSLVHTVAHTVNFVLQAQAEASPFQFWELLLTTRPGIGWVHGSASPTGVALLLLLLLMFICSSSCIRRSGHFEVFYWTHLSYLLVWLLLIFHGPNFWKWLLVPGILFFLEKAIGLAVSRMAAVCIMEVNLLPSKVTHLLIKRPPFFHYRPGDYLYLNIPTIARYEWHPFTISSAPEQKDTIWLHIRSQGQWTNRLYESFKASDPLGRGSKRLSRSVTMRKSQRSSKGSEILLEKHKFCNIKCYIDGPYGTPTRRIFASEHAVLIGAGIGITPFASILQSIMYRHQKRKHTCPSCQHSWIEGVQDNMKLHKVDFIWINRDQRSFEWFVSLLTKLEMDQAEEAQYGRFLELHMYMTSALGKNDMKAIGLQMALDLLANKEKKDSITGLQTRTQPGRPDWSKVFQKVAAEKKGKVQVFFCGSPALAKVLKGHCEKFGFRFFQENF

Structures are written as SMILES. The source made the active and inactive calls.

NADPH oxidase 2 (Homo sapiens), sequence (P04839 whole entry, looked up): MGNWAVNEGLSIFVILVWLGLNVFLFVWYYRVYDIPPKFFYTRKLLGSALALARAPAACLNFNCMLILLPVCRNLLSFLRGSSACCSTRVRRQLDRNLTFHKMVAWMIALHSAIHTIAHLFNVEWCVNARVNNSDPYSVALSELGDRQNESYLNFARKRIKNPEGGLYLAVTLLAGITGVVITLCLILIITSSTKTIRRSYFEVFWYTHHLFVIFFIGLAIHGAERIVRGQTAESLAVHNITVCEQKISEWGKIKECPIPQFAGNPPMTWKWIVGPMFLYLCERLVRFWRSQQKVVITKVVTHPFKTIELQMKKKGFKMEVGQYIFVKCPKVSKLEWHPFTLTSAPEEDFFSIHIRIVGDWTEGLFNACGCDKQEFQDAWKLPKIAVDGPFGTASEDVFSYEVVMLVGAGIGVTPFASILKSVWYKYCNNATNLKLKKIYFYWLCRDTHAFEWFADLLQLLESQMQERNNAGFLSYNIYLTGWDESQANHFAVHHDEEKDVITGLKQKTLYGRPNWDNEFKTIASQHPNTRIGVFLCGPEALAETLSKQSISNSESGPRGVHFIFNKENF

As for `C[C@@H]1C=CCC(=O)OC[C@H]2O[C@@H](C=C[C@@H]2O)[C@H](C)C=CCC(=O)OC[C@H]2O[C@H]1C=C[C@@H]2O`, the composite z-score stood at 0.375 in experiment [1]; 0.412 in experiment [5]; 0.357 in [6]; 0.997 with Torsin-1A (Homo sapiens) [7]; 0.515 in the experiment with Torsin-1A (Homo sapiens) [8]; 2.24 in [9]. In addition, the composite z-score in experiment [11] is 0.596. Besides, the z-score in experiment [2] was -5.78 (inactive); in experiment [3] it was 0.247 (inactive); in experiment [4], -0.724 (inactive); in experiment [10] it was -1.91 (inactive); in experiment [12], 0.43 (inactive); in [13], 0.278 (inactive). Besides, the z-score is -1.65 (inactive) in [14]; -0.725 (inactive) in experiment [15]; 2.22 in experiment [16]; -1.01 (inactive) in experiment [17]; 0.418 (inactive) in experiment [18]; 0.0421 in [19].
As for `O=C1OCC=C[C@H]2OC34C=CCN(Cc5ccccc5)C(=O)[C@H]3N(CCCCCO)C(=O)[C@@H]4[C@@H]12` (some centres not stated), the composite z-score is -0.341 in [1]; -1.62 in [5]; 0.0282 in experiment [6]; -0.391 in the experiment with Torsin-1A (Homo sapiens) [7]; -0.605 in the experiment with Torsin-1A (Homo sapiens) [8]; -1.09 in experiment [9]. This molecule also showed a composite z-score in experiment [11] of -0.44. Further, the z-score in experiment [2] was -2.93 (inactive); in experiment [3], -0.354 (inactive); in [4], -0.679 (inactive); in experiment [10], 2.14 (inactive); in [12], 1.52 (inactive); in [13], -0.426 (inactive). Besides, the z-score is -0.912 (inactive) in [14]; -1.34 (inactive) in experiment [15]; 1.19 in [16]; 2.15 (inactive) in [17]; 0.352 (inactive) in experiment [18]; 1.51 in [19].
On to `C=CCNC(=O)[C@H]1[C@@H]2C(=O)O[C@@H](c3ccccc3)[C@@H](c3ccccc3)N2[C@@H](c2ccccc2OCCO)[C@]12C(=O)N(C(=O)OCCOC)c1ccc(C#CCNC(N)=O)cc12`, for which the composite z-score in experiment [1] is -0.0103; in [5] it was 0.98; in [6], 0.026; with Torsin-1A (Homo sapiens) [7], 0.661; in the experiment with Torsin-1A (Homo sapiens) [8] it was 0.296; in experiment [9], 0.633. Also, the composite z-score in [11] was found to be 0.178. Further, the z-score in experiment [2] is -1.76 (inactive); in experiment [3] it was -0.471 (inactive); in [4], 0.948 (inactive); in [10], 1.8 (inactive); in experiment [12], 2.13 (inactive); in experiment [13] it was -0.0443 (inactive). Also, the z-score was 0.391 (inactive) in [14]; -1.3 (inactive) in [15]; 1.78 in experiment [16]; 1.76 (inactive) in experiment [17]; 1.35 (inactive) in [18]; -0.971 in [19].
With `CO[C@@H]1COC(=O)[C@@H]2CCCN2C(=O)CC=C[C@@H](C)[C@H](OC)COC(=O)[C@@H]2CCCN2C(=O)CC=C[C@H]1C`, the composite z-score in experiment [1] was -0.137; in experiment [5], -0.613; in [6], -0.179; with Torsin-1A (Homo sapiens) [7], 0.985; with Torsin-1A (Homo sapiens) [8], 0.306; in experiment [9], 2.1. Besides, in [11], the composite z-score was -0.0984. Also, the z-score in [2] was -0.381 (inactive); in experiment [3] it was -0.292 (inactive); in experiment [4] it was -0.559 (inactive); in experiment [10], 1.11 (inactive); in experiment [12] it was -0.0896 (inactive); in experiment [13], 0.0184 (inactive). Also, the z-score in experiment [14] is 0.11 (inactive); in experiment [15] it was -0.113 (inactive); in experiment [16], 0.956; in experiment [17], -0.353 (inactive); in [18], 0.476 (inactive); in [19] it was 0.606.
`Cc1ccc(S(=O)(=O)c2cc3oc2CC[C@@H](CO)NC(=O)N(C)Cc2cn(nn2)C[C@H](Cc2ccccc2)NC3=O)cc1`: the composite z-score is -0.0319 in experiment [1]; -0.183 in experiment [5]; -0.0335 in experiment [6]; 0.285 with Torsin-1A (Homo sapiens) [7]; 0.501 with Torsin-1A (Homo sapiens) [8]; 0.0007 in experiment [9]. This molecule also displayed a composite z-score in experiment [11] of -0.234. For the same molecule, the z-score is -0.0124 (inactive) in experiment [2]; -0.332 (inactive) in [3]; -0.58 (inactive) in experiment [4]; 3.05 (inactive) in [10]; 28.3 (active) in experiment [12]; 13.3 (active) in experiment [13]. For the same molecule, the z-score in experiment [14] was 0.208 (inactive); in [15] it was 2.03 (inactive); in [16], 0.533; in experiment [17], 0.644 (inactive); in experiment [18], 0.743 (inactive); in experiment [19] it was 0.648.
Regarding `CCN1C(C)=C(C(=O)OC)[C@@H](c2ccccc2)N2C(=O)[C@](O)(C(=O)OC)[C@@H](c3ccccc3)C(C(=O)c3ccccc3)=C12`, the composite z-score in [1] was 0.271; in experiment [5], 0.0306; in experiment [6], -0.0552; with Torsin-1A (Homo sapiens) [7], 0.5; with Torsin-1A (Homo sapiens) [8] it was 0.269; in [9], 0.473. In [11], the composite z-score was -0.142. For the same molecule, the z-score in experiment [2] is -1.49 (inactive); in [3] it was 1.55 (inactive); in experiment [4] it was 0.214 (inactive); in experiment [10], 0.282 (inactive); in experiment [12], 1.78 (inactive); in experiment [13], 0.489 (inactive). For the same molecule, the z-score in [14] is 1.16 (inactive); in [15] it was 0.978 (inactive); in experiment [16], 1.3; in experiment [17], 0.6 (inactive); in experiment [18] it was 0.828 (inactive); in experiment [19], -0.284.
Regarding `O=C1c2ccccc2[C@](Cc2ccccc2I)(C(=O)NCC(F)(F)F)[C@H](c2ccc(CO)cc2)N1Cc1ccccc1C(F)(F)F`, the composite z-score in experiment [1] was 0.12; in experiment [5], 0.59; in experiment [6] it was -0.268; with Torsin-1A (Homo sapiens) [7] it was 0.305; with Torsin-1A (Homo sapiens) [8], 0.245; in experiment [9], 0.137. In [11], the composite z-score was -0.597. Moreover, the z-score in [2] was -0.254 (inactive); in experiment [3], -0.438 (inactive); in experiment [4] it was -0.112 (inactive); in experiment [10], 1.37 (inactive); in [12], 2.78 (inactive); in experiment [13] it was 0.55 (inactive). Moreover, the z-score is 0.564 (inactive) in [14]; 0.449 (inactive) in experiment [15]; 0.179 in [16]; 1.27 (inactive) in [17]; 0.605 (inactive) in [18]; 2.32 in [19].
As to `C[C@H]1COC(=O)[C@@H]2CCCN2C(=O)[C@@H](C)COC(=O)[C@@H]2CCCN2C1=O`, the composite z-score in [1] was 0.0246; in [5] it was -0.269; in experiment [6] it was 0.0086; in the experiment with Torsin-1A (Homo sapiens) [7] it was -0.213; with Torsin-1A (Homo sapiens) [8], 0.25; in experiment [9], 0.355. In [11], the composite z-score was -0.147. Moreover, the z-score in [2] is -0.0001 (inactive); in experiment [3], 0.613 (inactive); in [4], -0.881 (inactive); in [10], 0.407 (inactive); in experiment [12], -0.0889 (inactive); in experiment [13] it was 0.0593 (inactive). Also, the z-score in experiment [14] is 0.425 (inactive); in [15], -0.187 (inactive); in experiment [16], 0.33; in experiment [17] it was 0.764 (inactive); in experiment [18], 0.382 (inactive); in [19], -0.406.
